Screening data from PubChem BioAssay.
Shown is part of a subset that was picked to be rich in hits.
CHX counter = counter-screen for Shiga toxin inhibitors: cycloheximide protein synthesis inhibition; cell reporter, cycloheximide protein synthesis inhibition counterscreen; max response, %; 300,000 tested, 12% active; in the data active means max response mostly above about 13%, no sharp cut-off; inactive means mostly below about 14%; further: read at 38.3 µM for the half of the compounds with a filed dose; 0% is about no effect
RE007 growth inh = less growth of the S. pombe RE007 Vpr strain. S. pombe RE007 Vpr strain, BacTiter-Glo ATP luminescence, 24 h. 360,000 tested, 0.21% active. AID 651644. Potency, µM (series often up to 92.2 µM), for the others: at the highest dose activity change, negative = less growth, usual class: inhibitors; active means well fitted falling curve with a large enough effect; inconclusive means small, poorly fitted or top-dose-only effect; inactive means no such curve, though single readings can be large or run the other way; further: potency means the concentration at half of the fitted maximal effect; on the % scale 0 is the no-effect control and ±100 the full control effect; nearly all actives have a fitted effect of over 50% in size
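Fission yeast RE007 carrying one integrated HIV-1 vpr copy, seeded at OD 0.01 in PMG+AL medium with 23 nL pinned compound. Grown 24 h at 30 degrees; viability read by BacTiter-Glo luminescence after 5 min.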
Giardia FBPA inh = Giardia lamblia aldolase inhibition; purified Giardia FBPA; Potency, µM (series often up to 59.6 µM), without a hit: top-dose activity, negative = inhibition, usual class: inhibitors; 290,000 tested, 0.71% active; further: potency means the concentration at half of the fitted maximal effect; on the % scale 0 is the no-effect control and ±100 the full control effect; nearly all actives have a fitted effect of over 55% in size
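40 nM FBPA preincubated 10 min at RT with compound (up to 57.5 uM final), then substrate plus GAPDH/TPI/NAD/arsenate coupling and diaphorase/resazurin added. Fluorescence read after 20 min at RT, 525/598 nm.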
LmPK inhibitor = inhibitors of Leishmania mexicana pyruvate kinase. Q27686. purified LmPK, Kinase-Glo ATP luminescence, 1 h. Potency, µM (top dose mostly 57.5 µM), for the others: top-dose activity change, negative = inhibition, hits mostly inhibitors. 290,000 tested, 0.37% active. AID 1721; further: potency means the concentration at half of the fitted maximal effect; on the % scale 0 is the no-effect control and ±100 the full control effect
Target sequence (Q27686 whole entry, looked up): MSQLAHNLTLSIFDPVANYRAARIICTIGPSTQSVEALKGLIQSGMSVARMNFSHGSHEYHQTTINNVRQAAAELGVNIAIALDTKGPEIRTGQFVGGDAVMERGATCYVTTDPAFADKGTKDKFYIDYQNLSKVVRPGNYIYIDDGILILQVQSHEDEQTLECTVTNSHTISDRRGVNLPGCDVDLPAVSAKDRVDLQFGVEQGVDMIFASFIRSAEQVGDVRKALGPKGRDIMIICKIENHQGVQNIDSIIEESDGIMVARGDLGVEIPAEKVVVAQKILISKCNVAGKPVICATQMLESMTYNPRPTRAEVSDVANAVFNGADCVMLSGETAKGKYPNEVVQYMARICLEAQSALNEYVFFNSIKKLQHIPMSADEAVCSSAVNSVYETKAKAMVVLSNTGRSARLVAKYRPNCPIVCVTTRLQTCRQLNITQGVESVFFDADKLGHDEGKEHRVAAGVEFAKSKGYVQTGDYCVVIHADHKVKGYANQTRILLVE
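qHTS format; LmPK 0.1 nM; substrates PEP 0.5 mM and ADP 0.1 mM. One-hour room-temperature incubation, then coupled luciferase luminescence; 0.5 nM enzyme wells mark activation.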
Shiga toxin inh = inhibitors of Shiga toxin in Vero cells; Vero cells, Shiga toxin protein synthesis inhibition reporter; inhibition, % at 38.7 µM; 290,000 tested, 9.2% active; AID 2315; in the data active means inhibition mostly above about 28%, no sharp cut-off; inactive means mostly below about 43%; further: 0% is about no effect
TbPYK inhibitor = T. brucei pyruvate kinase inhibition; Q57TT1; TbPYK enzyme, Kinase-Glo Plus ATP luminescence, 45 min; Potency, µM (doses to about 76.8 µM), for the others: at the highest dose activity, negative = inhibition, most hits filed as inhibitors; 410,000 tested, 0.12% active; AID 624173; further: potency means the concentration at half of the fitted maximal effect; on the % scale 0 is the no-effect control and ±100 the full control effect; nearly all actives have a fitted effect of over 50% in size
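Quantitative HTS: titrated library compounds versus trypanosomal pyruvate kinase in TEA buffer (pH 7.2) containing KCl, MgCl2, BSA and Tween-20. Reactions were initiated with ADP, 130 uM final. Kinase-Glo Plus luminescence was read after 45 min at RT.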
The depositor's hits bear a star; ? = inconclusive; . = not tested or not shown; + = active, no number. Unless noted, the call rests on the fitted dose curve; in most records, active means well fitted curve in the direction sought with a large enough effect; inconclusive means small, poorly fitted or top-dose-only effect, or another doubt; inactive means no such curve, though single readings can be large; an effect the other way counts as inactive or inconclusive.

SMILES	CHX counter	RE007 growth inh	Giardia FBPA inh	LmPK inhibitor	Shiga toxin inh	TbPYK inhibitor
CCN1CCN(CCCNC(=O)c2cc3c(s2)-c2c(C)cccc2OC3)CC1	.	.	.	.	.	-10.1%
N#CC1(NC(=O)CSc2nc3ccccc3o2)CCCCC1	.	10.8%	.	.	.	0.8%
O=C(NN1CCOCC1)c1ccc(Cl)c([N+](=O)[O-])c1	26.6*	2.3%	4.4%	0.5%	61.5*	6.4%
COc1cc(OC)cc(C(=O)Nc2cc(-c3nc4ccccc4[nH]3)ccc2C)c1	.	.	.	.	.	7.3%
CN(C1=C(N2CCCCC2)C(=O)c2ccccc2C1=O)c1ccccc1	11.9	-28.7%	?	?	-2.6	-5.7%
O=C(CCSc1ccccc1)Nc1ccc(S(=O)(=O)Nc2ncccn2)cc1	1.7	-2.5%	14.3%	-7.3%	-9.7	4.4%
Nc1nc(-c2ccc(Oc3ccccc3)cc2)c(CC(=O)O)s1	12.7	-7.7%	-9.4%	1.1%	22.9	-17.9%
Cc1ccc(-n2nnnc2-c2nc3ccccc3s2)cc1	15.5*	36.4%	9.1%	3.1%	50.9*	-0.5%
COc1cccc([C@@H]2Oc3ccc(OC)cc3C(=O)[C@H]2OC(=O)NCCOc2ccccc2)c1	.	.	-2.8%	.	.	.
CC(C)(C)NC(=O)NC(=O)CSc1nnc(COc2ccccc2Cl)o1	15.2*	23.8%	-3.5%	-2.4%	39.7	-4.7%
O=C(Nc1ccccc1C(=O)NCCc1ccccc1)c1ccco1	36.6*	-5.9%	-0.2%	1.5%	43.9	-5.0%
CC(C)c1nnc(NC(=O)c2cccnc2)s1	30.7*	-8.0%	-20.5%	0.6%	29.0	4.0%
Nc1nc(-c2nc3ccccc3[nH]2)cs1	33.4*	-12.3%	15.5%	?	70.0*	-12.2%
Cc1cccc(NC(=O)Nc2cccc(C#N)c2)n1	35.6*	0.0%	1.9%	-2.0%	21.5	2.5%
Cn1cc(Br)c(C(=O)NNC(=O)Nc2ccccc2C(F)(F)F)n1	26.2*	1.5%	-5.2%	-0.4%	50.7	-2.0%
CCOc1ccc(Nc2nc(N3CCCC3)nc(N3CCN(c4ccc(OC)cc4)CC3)n2)cc1	-1.2	-0.3%	-2.8%	-0.1%	-11.7	-10.4%
CCc1ccc(N2C(=O)NC(=O)/C(=C\c3cccn3CCOc3ccc(C(C)C)cc3)C2=O)cc1	73.1*	4.9%	2.8%	0.7%	+	-9.7%
COc1cc(NC(=O)C/C(C)=N/NC(=O)Cc2ccccc2)c(OC)cc1Cl	10.1	-0.7%	3.9%	1.1%	-3.5	-10.7%
O=C(Nc1ccc2c(c1)OCO2)c1cc(-c2ccccc2Cl)on1	23.9*	5.9%	-8.5%	-2.5%	89.5*	-12.6%
Cc1ccc(C(=O)NC(=O)CSc2ncccc2C(=O)O)cc1	-2.4	-3.3%	9.3%	17.6%	-3.7	-0.9%
COc1cc(C2Nc3cc(Cl)c(S(N)(=O)=O)cc3S(=O)(=O)N2)cc(OC)c1OC (configuration not stated)	-5.5	5.0%	-7.4%	3.7%	-4.0	-2.4%
O=C(CSc1nc2cc(C(=O)NC3CCCC3)ccc2c(=O)n1CC1CCCO1)c1ccc(F)cc1 (configuration not stated)	.	.	.	.	.	-6.9%
Cc1ccc2c(c1)c1ncnc(N3CCOCC3)c1n2C	28.4*	-11.6%	4.1%	7.4%	94.3*	4.5%
Cc1nc(-c2ccc(C(=O)N3CCCC3)cc2)cs1	36.8*	-9.4%	3.6%	?	131.6*	?
Cc1ccc(C(=O)CNc2ccc(C)c(Cl)c2)cc1	26.6*	-12.6%	-7.9%	-0.6%	20.3	-18.9%
O=C(Nc1nc(-c2nc3ccccc3s2)cs1)C1CC1	63.3*	14.1%	-11.3%	-1.3%	85.2*	-3.1%
Cc1cccc(CC(=O)N2CCCC2)c1	0.8	5.0%	2.5%	2.0%	20.2	2.9%
Cc1ccc(NC(=O)Cn2cc(C(F)(F)F)cc(Cl)c2=O)cc1Cl	-2.3	12.9%	3.7%	-1.4%	23.5	0.3%
CCn1c(SCC(=O)N(C)Cc2ccc(OC)c(F)c2)nc2cc(S(N)(=O)=O)ccc21	-3.4	-17.1%	-11.1%	-10.4%	-12.6	5.8%
Cc1cccc(CNc2ccnc(-c3ccc(C(=O)N(C)C)cc3)n2)c1	.	.	-4.7%	.	.	.
